# Bioassay records deposited in PubChem by several laboratories.
# PAFAH1B2 inh = blocks human PAF acetylhydrolase 1b catalytic subunit 2 | P68402 | recombinant PAFAH1B2, FP-rhodamine activity probe, fluorescence polarization | inhibition, % at 3.39 µM | actives 1.2% (n = 340,000) | AID 492953;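 active = inhibition above the mean of all tested compounds plus 3 SD, cut at about 24% in these data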;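 note: 0% = enzyme with DMSO and 100% = wells lacking PAFAH1B2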
# pPAFAH FP inh = pPAFAH (human) enzyme inhibition; Q13093; recombinant pPAFAH, FP-rhodamine probe fluorescence polarization; inhibition, % at 3.39 µM; actives 1.5% (n = 330,000);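 active = inhibition above the mean inhibition across the screen plus 3 SD, cut at about 25% in these data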;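 note: inhibitors block binding of the rhodamine activity-based probe so polarization drops; 0% = enzyme with DMSO and 100% = wells lacking pPAFAH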
# Target sequence (Q13093 whole entry, looked up): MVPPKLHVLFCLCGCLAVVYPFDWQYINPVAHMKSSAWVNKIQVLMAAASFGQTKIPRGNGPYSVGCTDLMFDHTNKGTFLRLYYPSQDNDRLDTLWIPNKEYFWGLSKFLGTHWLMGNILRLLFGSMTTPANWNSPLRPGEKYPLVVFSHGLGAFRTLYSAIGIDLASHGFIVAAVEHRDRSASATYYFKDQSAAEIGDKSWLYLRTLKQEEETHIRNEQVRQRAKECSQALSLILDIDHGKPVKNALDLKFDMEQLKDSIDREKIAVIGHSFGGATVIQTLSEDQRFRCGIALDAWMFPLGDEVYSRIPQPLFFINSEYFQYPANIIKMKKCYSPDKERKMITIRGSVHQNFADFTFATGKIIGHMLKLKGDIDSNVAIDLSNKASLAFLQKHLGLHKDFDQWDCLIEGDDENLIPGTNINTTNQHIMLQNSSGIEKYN
# PAFAH1B3 inh = inhibitors of human PAFAH1B3; inhibition, % at 3.39 µM; recombinant PAFAH1B3, FP-rhodamine probe, fluorescence polarization; AID 492972; actives 0.28% (n = 340,000);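 active = inhibition above the screen-wide average of all tested compounds plus 3 SD, cut at about 25% in these data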;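 note: 0% = enzyme with DMSO only and 100% = wells lacking PAFAH1B3 protein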
# PfM18AAP inh = blocks P. falciparum M18 aspartyl aminopeptidase | recombinant PfM18AAP, H-Glu-NHMec fluorogenic cleavage | inhibition, % at 7.35 µM | actives 1.2% (n = 290,000);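 active = inhibition above the campaign mean inhibition over all tested compounds plus 3 SD, cut at about 28% in these data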;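 note: 0% = plate median of test compound wells and 100% = 2 mM ZnCl2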
# Pemphigus Ab inh = inhibitors of pemphigus antibody binding to human desmoglein-3. P32926. DSG3-coupled beads, scFv-anti-DSG3-GFP binding, flow cytometry; hits give low values. binding (percent of control), % at 10 µM. actives 0.48% (n = 310,000);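 active = binding more than 3 SD below its plate's average and above zero; inconclusive = below that plate limit but binding exactly zero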;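 note: hits lower antibody fragment binding to DSG3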
# PAFAH2 inh = PAFAH2 (human) inhibition | actives 0.99% (n = 340,000) | Q99487 | inhibition, % at 3.39 µM | AID 492956 | recombinant PAFAH2, FP-rhodamine activity probe, fluorescence polarization;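 active = inhibition above the mean over all tested compounds plus 3 SD, cut at about 30% in these data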;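 note: inhibitors block probe labeling of enzyme so polarization drops; 0% = enzyme with DMSO and 100% = wells lacking PAFAH2 protein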
# * = called active by the depositor; ? = inconclusive; / = no result given. A selection: hits, their analogues and other compounds. The true share with any hit is near 3.8%.
SMILES,PAFAH1B2 inh,pPAFAH FP inh,PAFAH1B3 inh,PfM18AAP inh,Pemphigus Ab inh,PAFAH2 inh
CCn1nc(C)cc1C(=O)N1CCCC(CCC(=O)NCc2ccccc2F)C1 (stereo unspecified),0,5,2,-15,/,-2
Cc1ccc(C2(C)NC(=O)N(CC(=O)Nc3ccc4[nH]c(=O)[nH]c4c3)C2=O)cc1 (stereo unspecified),13,7,3,-3,93,-5
CCCOc1ccc(C(=O)Nc2ccc(S(=O)(=O)Nc3onc(C)c3C)cc2)cc1,7,30*,18,2,98,-3
COc1ccc(-c2csc(Nc3ccc(S(N)(=O)=O)cc3)n2)cc1,0,15,6,24,88*,1
COC(=O)c1cccc(NC(=O)Cc2ccc(OC)cc2)c1C,-1,2,-6,1,103,-13
O=[N+]([O-])c1cc(S(=O)(=O)N2CCCCCC2)ccc1F,29*,1,-18,-10,99,17
O=C(CCN1C(=O)c2ccccc2C1=O)c1ccccc1,/,/,/,/,109,/
CCOc1ccc(OCCCC(=O)N(CC)CC(=O)Nc2c(F)cccc2F)cc1,5,3,3,/,98,0
Cc1[nH]c(N=Nc2ccccc2)nc1N=Nc1ccccc1,4,25*,4,4,103,-2
O=C(O)c1cc(-c2cccc(Cl)c2)nc2nc(N3CCCCC3)sc12,82*,0,27*,-4,102,12
COc1ccc2cc(C#N)c(SCC(=O)N3CC(=O)Nc4ccccc43)nc2c1,3,-2,-5,-1,69*,-5
Cn1cccc1CC(=O)NNC(=S)Nc1ccc(Cl)cc1Cl,9,26*,4,5,106,-7
CCN(CC)c1nc2c3c(nc4c(c3c1C#N)CC(=O)N4c1ccc(Cl)cc1)NC(C)=N2,15,64*,14,0,85,15
CC1(OC(=O)c2ccco2)C(=O)C=C2C=C(c3ccc(C#N)cc3)OC=C2C1=O (stereo unspecified),/,52*,/,/,/,/
CC(=O)Nc1cccc(NC(=O)C2CCCO2)c1 (stereo unspecified),/,/,/,/,101,/
O=C(NC(=S)Nc1ccc(NC(=O)c2cccs2)cc1)c1cc2ccccc2o1,-6,-1,1,5,70*,-4
COc1cccc(-c2ccnc3[nH]n(-c4ccccc4)c(=O)c23)c1,4,1,12,3,91,-7
Cc1ccc2c(cnn2C(=O)CCC(=O)N2CCCCC2C)c1 (stereo unspecified),6,-1,2,-4,103,4
Cc1ccc(-n2c(C)cc(/C=N/Nc3ccc([N+](=O)[O-])cn3)c2C)cc1,-3,4,4,-4,110,5
COc1cc(C(=S)N2CCCC2)ccc1O,4,-2,11,-31,98,2
O=C(NNc1ccc(Cl)cc1)c1c(F)cccc1Cl,6,1,6,31*,/,3
CC1=NNC(=O)/C1=C\c1cn(-c2ccccc2)nc1-c1cccs1,5,2,9,45*,91,-7
CCCCC1=CC2=CC(=O)C(C)(OC(=O)c3ccco3)C(=O)C2=CO1 (stereo unspecified),/,48*,/,/,/,/
O=C(CN1CCCCC1)Nc1ccc(S(=O)(=O)c2ccc(NC(=O)CN3CCCCC3)cc2)cc1,4,/,4,/,121,-4
CN(c1ccc(F)cc1)S(=O)(=O)c1ccc(Cl)c(C(=O)NCc2ccco2)c1,4,5,11,/,/,5
SMILES,PAFAH1B2 inh,pPAFAH FP inh,PAFAH1B3 inh,PfM18AAP inh,Pemphigus Ab inh,PAFAH2 inh
CCOc1cc(CN2CCN(c3ncccn3)CC2)ccc1OC,3,0,3,-2,84*,-4
O=C(NNc1ncnc2sccc12)c1ccc(Cl)cc1,/,-1,/,28*,88,/
O=C(NC(=S)Nc1ccc(NC(=O)c2cccs2)cc1)c1ccco1,4,1,-2,-4,105,-5
Oc1ccc(NCc2cccs2)cc1,3,28*,8,1,89,-9
Nc1cccc(C(=O)c2ccccc2C(=O)O)c1,1,/,7,/,78*,-2
CCSc1nc2c(c(=O)[nH]c(=O)n2C)n1C/C=C(/C)Cl,-5,3,5,2,97,-10
C=CCn1c(SCC#N)nc2c(c1=O)C(C)(C)Cc1ccccc1-2,25*,5,2,3,96,0
O=C1Nc2cccc3c2N(CCC3)C2=C1CCC2,/,/,/,/,106,/
O=C(Cn1nnc(-c2ccccc2)n1)N/N=C/c1cc([N+](=O)[O-])c(Cl)cc1Cl,4,0,-4,-4,74*,-1
Cc1ccc(NC(=O)CSc2sc3c(O)cc(=O)[nH]c3c2C#N)c(F)c1,7,31*,13,13,100,15
C[C@@H]1CN([C@H](C)CO)C(=O)CCCn2nncc2CO[C@H]1CN(C)C(=O)c1ccncc1,/,/,/,/,90,/
Cc1cccc(NNC(=S)Nc2ccccc2)c1,/,/,/,/,88,/
CC1CCCC(NC(=O)COC(=O)c2ccc([N+](=O)[O-])s2)C1C (stereo unspecified),15,16,53*,/,93,66*
C[n+]1c(-c2ccc(C=NNC(=O)c3ccc(C(=O)NN=Cc4ccc(-c5cn6ccccc6[n+]5C)cc4)cc3)cc2)cn2ccccc21,4,/,4,/,94,4
Cc1ccc(CN2C(=O)CSC2c2ccc(F)cc2)cc1 (stereo unspecified),26*,1,9,-6,96,8
O=C(CN1C(=O)C2CCCCC2C1=O)OCC(=O)c1ccc(Cl)s1 (stereo unspecified),3,26*,7,1,96,40*
COc1ccc(C)cc1S(=O)(=O)N(C)CC(=O)N1CCN(c2ccccc2)CC1,0,1,2,0,109,6
COc1ccc(OC)c(NC(=O)c2nc(-c3ccccc3)oc2C)c1,14,5,10,1,83*,-7
CN1C(=O)CSC1=Nc1cccc(Cl)c1,-1,6,6,2,104,2
O=C(NC1CCCCCC1)c1cc2n(n1)C(C(F)(F)F)CC(c1ccco1)N2 (stereo unspecified),5,34*,3,-4,109,6
O=C(O)COc1ccc(Br)cc1CP(=O)(c1ccccc1)c1ccccc1,8,6,-4,4,89,-4
O=C(COc1ccc2ccc(=O)oc2c1)NCCN1CCOCC1,/,/,/,/,97,/
